Measured values taken from ChEMBL document CHEMBL4513216, “Probing the Open Global Health Chemical Diversity Library for Multistage-Active Starting Points for Next-Generation Antimalarials” (ACS Infect Dis, 2020).
The campaign covered roughly 69,000 compounds. About 8,600 (12%) showed an effect of 50% or more. For the sample, strong results were picked, then their nearest neighbours and some compounds at random.

Test system: Plasmodium berghei
Test: Screen against P. berghei liver stage (PbLuc), transformed with Luciferase, at 10uM
Format: functional, HepG2
Details: tested at 10 uM

Row | SMILES | INHIBITION [%]
1 | COC1COC2(CCN(CC3CCOCC3)CC2)C1 (configuration not stated) | 14
2 | N#Cc1cccc(CN2C[C@@H](NC(=O)C3CC3)[C@H]3OCCC[C@H]32)c1 | 42
3 | COc1ccc(Cl)cc1C(=O)N1CCOC2(CNCCOC2)C1 (configuration not stated) | 16.8
4 | CN1CCOC(C(=O)Nc2ccc3[nH]nnc3c2)C1 (configuration not stated) | 59.7
5 | Cc1ncnc2c1CCN(CC1CCOC1)CC2 (configuration not stated) | 18.3
6 | COc1ccc2c(c1)NC(=O)C2OC(=O)CC(C)(C)C (configuration not stated) | 44
7 | COC(=O)c1ccc(NC(=O)CCc2ccco2)cc1 | -13.6
8 | CC(C)N(C)S(=O)(=O)N(C)Cc1ccc2c(c1)OCCO2 | -10.1
9 | COCc1ccc(C(=O)NS(=O)(=O)c2ccc3c(c2)CCC(=O)N3)cc1 | 61.8
10 | Cc1nnc([C@H]2C[C@@H]3CCN(Cc4cc(C)on4)C[C@H]3O2)[nH]1 | 35.8
11 | Cc1cc(CN(C)Cc2csc(-c3ccc(C(C)C)cc3)n2)no1 | 83.4
12 | Cc1ccc(F)c(N2CCCC(Nc3nccn4cnnc34)C2=O)c1 (configuration not stated) | 52.7
13 | COCCN1C[C@@H]2[C@@H](OC)CCN(Cc3ccco3)[C@@H]2C1 | 22.2
14 | COc1cccc2c3c(c(=O)n(C)c12)CCC(C)(C)O3 | 12.3
15 | CC1(C)[C@@H]2CC=C(CN3CCCn4nc(CCC(=O)O)cc4C3)[C@H]1C2 | 59.1
16 | COCCNC(=O)Nc1ccc(F)c(C(N)=O)c1 | 39.8
17 | Cn1cnc2c1CCN(Cc1csc(Cc3ccccc3)n1)C2 | -3.7
18 | Cc1nc(CN(C)C2CCN(CCCOc3ccccc3C)C2)no1 (configuration not stated) | 27.4
19 | O=C(NCC1(N2CCOCC2)CCSC1)Nc1ccccn1 (configuration not stated) | 18.6
20 | Cc1nnsc1CNC(=O)c1ccc2c(c1)nc(N1CCOCC1)n2C | -24.6
21 | CC(C)CN1C(=O)CO[C@@H]2CN(C(=O)C3CCOCC3)C[C@H]21 | 11.3
22 | O=C(c1cscn1)N1CCC2(CN(Cc3ccoc3)C2)C1 | 34.4
23 | COCCC(=O)N1CCC2(CCN(Cc3ccc(C)cc3)CC2)C1 | 4.27
24 | Cc1csc(N2CCN(C(=O)CCCNc3ncccn3)CC2)n1 | 26.4
25 | CNCCNc1nccc(-c2cn(C)nc2C)n1 | 19.4
26 | COCC(=O)Nc1cc(S(=O)(=O)C(F)(F)F)ccc1OC | 33.7

Row | SMILES | INHIBITION [%]
27 | CC(C)CC(C)N(C)C(=O)c1nc(S(C)(=O)=O)n2ccccc12 (configuration not stated) | 1.8
28 | CN1CCCC1c1ccnc(-c2ccccc2)n1 (configuration not stated) | -24.4
29 | CC(C)c1n[nH]c(C2CN(C(=O)c3csnn3)CCO2)n1 (configuration not stated) | 52.7
30 | CCOC[C@]12COC[C@H]1CN(Cc1ccc(F)c(F)c1)C2 | 10.4
31 | CC1c2ncc(COc3cccnc3)n2CCN1C(=O)Cc1ccco1 (configuration not stated) | -36.3
32 | CC(C)c1nn(C)c(N(C)C)c1CNCc1cccnc1N(C)C | 14.815
33 | CCCN1C[C@@H]2CC[C@H]1CN(Cc1ccc(-n3cccn3)cc1)C2 | 49.5
34 | Cc1c(C(=O)O)cnn1-c1ccc(-c2nc(C3CC3)no2)cn1 | 34
35 | Cc1cccn2cc(CC(=O)N(CCN(C)C)CC3CCCO3)nc12 (configuration not stated) | 58.5
36 | COc1ccc(Oc2nccc3occc23)cc1CN1CCCC1 | -4.23
37 | CC(C)c1cc(NC2CCCN(C(=O)c3cccs3)C2)ncn1 (configuration not stated) | 80
38 | C1CCC(c2nnc3sc(C4CCCO4)nn23)C1 (configuration not stated) | 49.4
39 | O=C(c1cc(C2CCCCN2CCO)n[nH]1)N1CCOCC1 (configuration not stated) | -0.902
40 | c1cc(C2CCN(Cc3ccc4c(c3)OCO4)CC2)ccn1 | 19.4
41 | Nc1nc2c(c3c1C(=O)NC3=O)CCC2 | 41.9
42 | O=C(CCCN1CCCCC1)N1CCN(C(=O)c2nc[nH]n2)CC1 | -15.5
43 | CN(C(=O)C(c1c(F)cccc1Cl)N(C)C)c1nccs1 (configuration not stated) | 66.5
44 | CS(=O)(=O)CCOc1nc(-c2ccccc2Cl)no1 | -3.94
45 | CC[C@@H]1N(Cc2ccc(F)cc2)CCC[C@]12CCC(=O)N2C | 21.1
46 | COCCN1C[C@H](OCc2csc(C)n2)[C@H]2COC[C@H]21 | -41.4
47 | c1cn(-c2ccc(CN3CCOC(Cn4cncn4)C3)cc2)cn1 (configuration not stated) | 27.6
48 | O=C(N1CCOCC(O)C1)C1(c2ccc(Cl)cc2)CCC1 (configuration not stated) | 0.0996
49 | CCC(NC(=O)CC1CCN(C(C)C)CC1)c1cn2cccnc2n1 (configuration not stated) | 51.3
50 | Cc1cnc(C)c(N2CCC(c3nccn3Cc3cscn3)CC2)n1 | 8.51
51 | COCCC(=O)N1CCc2nc(N3CCOCC3)nc(NC(C)C)c2C1 | 76.5
52 | Cc1noc(C)c1CN1CCC2(CC1)C(c1cnn(C)c1)CC(=O)N2C (configuration not stated) | 41.2
